From ChEMBL document CHEMBL3988442, “University of Dundee, Small-Polar-MMV Screening Library” (2021) come the findings set out here.

Among all 69,000 compounds or so, about 950 (1.4%) showed an effect of 50% or more. Only a selection was taken, and strong results are over-represented in it overall.

The test concerns Mycobacterium tuberculosis. The test is described as follows: Cornell M. t heat shock assay. Also: in the data most compounds retested in dose-response had high values. The class given is functional, organism-based. More on the design: dose or concentration left out as unconfirmed.
For the compound `CN(Cc1ccco1)[C@@H]1CN(Cc2ccco2)[C@@H]2CCCO[C@H]12.O=C(O)C(F)(F)F.O=C(O)C(F)(F)F`, the “Percent Effect” value is 13.61%.

Turning to `Cc1cnn(CC2CCCN2CC(=O)Nc2nccs2)c1` (centres undefined), the “Percent Effect” value was found to be 102.3%.

In the case of `CCN(CC)c1ncnc2c1CCN(C(=O)Cc1ccccn1)CC2.O=C(O)C(F)(F)F.O=C(O)C(F)(F)F`, the “Percent Effect” value was -18.08%.

Consider `CC(Cn1cccn1)NCc1nc(-c2cccs2)no1` (centres undefined), for which the “Percent Effect” value stood at 22.29%.

With `Cc1cnn(CC2CCCN2Cc2nccn2CC(F)(F)F)c1` (centres undefined), the “Percent Effect” value was 101.7%.

With `O=C(O)C(F)(F)F.c1cc(CN2CCc3c(nnn3CC3CC3)C2COCC2CC2)co1` (centres undefined), the “Percent Effect” value is given as -36.71%.

For `CN1C(=O)CCN(C(=O)C2CCCCC2)c2ccccc21`, the “Percent Effect” value came out at -13.68%.

Regarding `OC(CN1CCN(CC2CCCCC2)CC1)c1ccccc1` (centres undefined), the “Percent Effect” value was determined as 50.33%.

As to `O=C(O)c1ccc2c(CN3CCOCC3)c[nH]c2c1`, the “Percent Effect” value is -11.23%.

In the case of `COc1ccccc1CN1CCCCC1c1n[nH]cc1-c1cc(C)no1.Cl` (centres undefined), the “Percent Effect” value turned out to be 14.98%.

On to `CNc1cncc(C2CCCN2Cc2ccccc2OCC(=O)O)n1` (centres undefined), for which the “Percent Effect” value is 2.446%.

As for `CCOCC1c2c(ncn2C)CCN1C(=O)c1cnc(C)cn1.O=C(O)C(F)(F)F` (centres undefined), the “Percent Effect” value is 18.53%.

As for `c1csc(N2CCCN(Cc3noc(C4CC4)n3)CC2)n1`, the “Percent Effect” value was -6.96%.

Consider `CC(C)C[C@H](N)COc1cccc(F)c1Oc1ccccc1`, for which the “Percent Effect” value is recorded as 5.666%.

Turning to `Cc1ccc(C)c(S(=O)(=O)NCCNc2ccc(-n3cccc3)nn2)c1`, the “Percent Effect” value turned out to be 35.9%.

`Cc1ccc(C(=O)N2C[C@@H]3CC[C@H](C2)N(Cc2ccccc2)C3)cn1`: the “Percent Effect” value is reported as -13.46%.

For the compound `O=C(CN1CCc2sccc2C1)Nc1ccnc2ccnn12`, the “Percent Effect” value stood at 101.6%.

On to `COc1cc(C(=O)Nc2cn[nH]c2)ccc1C`, for which the “Percent Effect” value is recorded as -19.45%.

On to `Cc1ncc(CN2CCC(c3nc4cc(Cl)ccc4o3)CC2)s1`, for which the “Percent Effect” value was -15.08%.

For `O=C(c1cc(COc2ccc3c(c2)OCO3)[nH]n1)N1CCCC1`, the “Percent Effect” value is reported as 27.84%.

Consider `Cl.Cn1nc(C2CCN(C(=O)CN3CCCCC3)CC2)c2cccnc21`, for which the “Percent Effect” value is given as -23.31%.

As to `COc1ccc2[nH]cc(C(=O)N3CC[C@H](CO)[C@@H](O)C3)c(=O)c2c1`, the “Percent Effect” value stood at -0.5763%.

Regarding `Cn1ncc2c1CN(Cc1cccnc1)CC2COCC1CC1.O=C(O)C(F)(F)F.O=C(O)C(F)(F)F.O=C(O)C(F)(F)F` (centres undefined), the “Percent Effect” value is -6.244%.

Turning to `O=C(N1CCOCC1)N1C(CN2CCOCC2)[C@]2(O)CC[C@H]1CC2` (some centres undefined), the “Percent Effect” value is reported as 2.205%.

Take `O=C(O)C(F)(F)F.O=S(=O)(c1cccs1)N1CCCC2(COCCN(c3cccnc3)C2)C1` (centres undefined): the “Percent Effect” value was 1.74%.

For the compound `COCCC(=O)N1CC[C@@H](N2CCOCC2)[C@@H]1Cc1ccccc1.O=C(O)C(F)(F)F`, the “Percent Effect” value was found to be -10.34%.

Take `CC(c1cccc(-c2ncccc2F)c1)N(C)C` (centres undefined): the “Percent Effect” value is reported as 76.79%.

`O=C(NC1CCCCC1)N1CCc2onc(COc3cccnc3)c2C1.O=C(O)C(F)(F)F`: the “Percent Effect” value is listed as 9.654%.

As for `Cc1noc(C)c1CN1CCCC2(CCN(CC3CCCC3)C2)C1.O=C(O)C(F)(F)F` (centres undefined), the “Percent Effect” value is given as -3.039%.

`Cc1cccc(CNC(Cc2ccsc2)c2nc(C)c(C)s2)n1.Cl` (centres undefined): the “Percent Effect” value stood at 106.6%.

As for `CC(C)Oc1ncnc2c1CCN(Cc1cccs1)CC2`, the “Percent Effect” value was 17.98%.

Regarding `Cc1oncc1C(=O)N1CCc2ncnc(-c3cnn(C)c3)c2CC1.O=C(O)C(F)(F)F`, the “Percent Effect” value is -24.59%.

Consider `COCC1CC2(CCN(c3ccccn3)CC2)CN1C(C)C.O=C(O)C(F)(F)F.O=C(O)C(F)(F)F` (centres undefined), for which the “Percent Effect” value is -2.762%.

`CCN1CCOCC2(CCCN(C(=O)c3ccncc3F)C2)C1.O=C(O)C(F)(F)F` (centres undefined): the “Percent Effect” value is listed as -0.7478%.

For `CCCNC(=O)Cn1c(C)nn(C(C)(C)C)c1=O`, the “Percent Effect” value is reported as 11.09%.

As to `COc1ccc(CNC(C)c2cccc(Br)c2)c(OC)c1OC.Cl` (centres undefined), the “Percent Effect” value was found to be -10.84%.

For `CN1CCN(c2ccc3ccc(C(=O)N4CCCCO4)cn23)CC1.O=C(O)C(F)(F)F`, the “Percent Effect” value is 28.6%.

In the case of `CCN(Cc1cccc2c1OCO2)CC1CCCO1` (centres undefined), the “Percent Effect” value is recorded as -23.06%.

As for `FC(F)(F)c1ccc2nc([C@H]3CCN(C4CCCCC4)C3)[nH]c2c1`, the “Percent Effect” value is 60.59%.

For the compound `Oc1cc(C2CCCCN2Cc2cccs2)nc(-c2ccccn2)n1` (centres undefined), the “Percent Effect” value is listed as 103.7%.

As to `CNC(=O)c1cc2c(nc1N(C)C)CCN(c1ncc(C)cn1)CC2.O=C(O)C(F)(F)F`, the “Percent Effect” value is listed as 38.06%.

As for `O=C(O)C(F)(F)F.c1cc(CN2C[C@H](OCC3CCOCC3)[C@H]3COC[C@H]32)cs1`, the “Percent Effect” value is on record as 11.94%.

In the case of `CN(C)C(=O)N1CCO[C@@H]2CC(COCc3cccnc3)C[C@H]21.O=C(O)C(F)(F)F` (some centres undefined), the “Percent Effect” value was determined as 17.51%.

Regarding `O=C(O)C(F)(F)F.O=C(c1ccc(F)cc1)N1CCC2(CCCN2CC2CC2)CC1`, the “Percent Effect” value was -17.36%.

Regarding `COCCO[C@H]1CCN(Cc2ccsc2)[C@H]1Cc1cccnc1.O=C(O)C(F)(F)F.O=C(O)C(F)(F)F`, the “Percent Effect” value was -33.79%.

Take `O=C(O)C(F)(F)F.c1ccc(CN2Cc3nccn3CC(Cn3cccn3)C2)nc1` (centres undefined): the “Percent Effect” value was 11.05%.

`CCOC(=O)[C@]12CCCN(Cc3cccs3)C[C@H]1CN(CC(C)C)C2.O=C(O)C(F)(F)F.O=C(O)C(F)(F)F`: the “Percent Effect” value stood at 26.18%.

On to `CCS(=O)(=O)N1CC(=O)N(CCCc2ccccc2)CC(O)C1` (centres undefined), for which the “Percent Effect” value is listed as -6.774%.

Consider `CCC(=O)N1CCC2(CC1)COCCN2Cc1ccc(F)cc1.O=C(O)C(F)(F)F`, for which the “Percent Effect” value was -30.34%.

For `CCNc1ncc(C(=O)N2CCOC(CCCC(C)C)C2)cn1` (centres undefined), the “Percent Effect” value stood at 101.8%.

Take `CC(C)c1cc(NCC(O)c2ccncc2)n2nccc2n1` (centres undefined): the “Percent Effect” value is reported as 0.8571%.

Regarding `O=C(NC1CC1)N1CCC2(CC1)C(=O)NCCN2Cc1ccccc1.O=C(O)C(F)(F)F`, the “Percent Effect” value is 5.553%.

Take `COCCN1CCC(c2nc3ccc(NC4CCC4)cn3n2)CC1.O=C(O)C(F)(F)F`: the “Percent Effect” value was 43.84%.

With `Cn1cccc1C1CCCN1Cc1noc(C(C)(C)C)n1` (centres undefined), the “Percent Effect” value is given as -40.09%.

For the compound `Cn1cc(C[C@H]2[C@H](O)CCN2CC2CC2)cn1.O=C(O)C(F)(F)F`, the “Percent Effect” value is 6.686%.

With `COCCN1CCOCC2(C1)CN(C(=O)c1conc1C)CCO2.O=C(O)C(F)(F)F` (centres undefined), the “Percent Effect” value is listed as 15.5%.

Regarding `Cc1ccc(N2CCC3(CCN(C(=O)N(C)C)CC3)CC2)nn1.O=C(O)C(F)(F)F`, the “Percent Effect” value is given as 0.5325%.

With `Cc1ccc2c(c1)OCCCC2NCc1nccn1CC(C)C` (centres undefined), the “Percent Effect” value stood at 101.9%.

Take `Fc1ccc2[nH]c(C3CCCN3CCc3ccccn3)nc2c1` (centres undefined): the “Percent Effect” value turned out to be 61.35%.

For `O=C(O)C(F)(F)F.O=C(O)C(F)(F)F.c1cncc(C2COC3(CCN(CC4CCOCC4)CC3)C2)c1` (centres undefined), the “Percent Effect” value came out at -13.27%.

For `CC(C)N(C)Cc1nnn2c1CN(Cc1cccnc1)CCC2.O=C(O)C(F)(F)F.O=C(O)C(F)(F)F.O=C(O)C(F)(F)F`, the “Percent Effect” value is on record as -0.7766%.

On to `Cc1ccc(OCCN(C)C(C)c2cccc(S(N)(=O)=O)c2)cc1` (centres undefined), for which the “Percent Effect” value is -22.37%.

Consider `CC(=O)OC1CN(c2nc3c(C)cccc3s2)C1`, for which the “Percent Effect” value is listed as -13.72%.

As for `Fc1ccccc1CC1CCN(Cc2ccccn2)CC1`, the “Percent Effect” value turned out to be 54.97%.

For `CC(C)c1nc(N2CCC(N3CCCC(O)C3)CC2)c2cnn(C)c2n1` (centres undefined), the “Percent Effect” value is on record as -1.228%.

Regarding `CC(=O)Nc1nc(C(=O)NCc2ccc(N3CCCCCC3)nc2)cs1`, the “Percent Effect” value was 8.395%.

On to `O=C(O)C(F)(F)F.c1cnc(N2CCO[C@H]3[C@H](OCC4CCOCC4)CC[C@@H]32)nc1`, for which the “Percent Effect” value was found to be 52.27%.

Take `CCNC(=O)Cc1ccc(NC(=O)NC(CC)c2ccncc2)cc1` (centres undefined): the “Percent Effect” value is recorded as -2.186%.

On to `CCN1CCCc2cc(-c3cncn3C(C)CN3CCOCC3)ccc21.Cl` (centres undefined), for which the “Percent Effect” value is on record as -27.45%.

As to `Cc1c(NCc2cccc(C#N)c2)cccc1S(=O)(=O)NC1CC1`, the “Percent Effect” value worked out at 50.22%.

For the compound `CNC(=O)[C@H]1CO[C@H]2CCN(Cc3ccc4ccccc4n3)C[C@H]2C1.O=C(O)C(F)(F)F.O=C(O)C(F)(F)F`, the “Percent Effect” value is reported as -6.104%.

For `COCCN(C(=O)c1ccccn1)c1nc2c(s1)CCc1c-2cnn1C`, the “Percent Effect” value is 15.96%.

In the case of `Cn1ccc(C(=O)Nc2nccn2Cc2ccccc2Cl)cc1=O`, the “Percent Effect” value amounted to 54.71%.

For `N#Cc1cccc(CN2C(=O)C3(CCNCC3)Nc3ccccc32)c1`, the “Percent Effect” value is -29.61%.

For `O=C(CN1CCCCCC1)NCc1cccnc1Oc1ccccc1`, the “Percent Effect” value is given as 2.86%.

Take `CCOc1ccccc1C1CCCN1.Cl` (centres undefined): the “Percent Effect” value came to 3.065%.

Take `CC(Sc1nncn1C)C(=O)NCCCOc1ccc(F)cc1` (centres undefined): the “Percent Effect” value is listed as 9.016%.

Regarding `Cc1ccc(CN(CCCn2ccnc2)Cc2ccccc2O)s1.O=C(O)CC(O)(CC(=O)O)C(=O)O`, the “Percent Effect” value is on record as 35.85%.

On to `Cc1ccsc1CN(Cc1cccnc1)C1CC(C)(C)NC(C)(C)C1.O=C(O)CC(O)(CC(=O)O)C(=O)O`, for which the “Percent Effect” value was -32.2%.

For `CC(C)c1cc(CN2CCC(N)CC2)no1`, the “Percent Effect” value is on record as -1.347%.

`Cc1cc(C(=O)N2CC[C@]3(C[C@@H](OCc4ccccn4)CO3)C2)c(C)o1.O=C(O)C(F)(F)F`: the “Percent Effect” value was 38.17%.

As for `Cc1ccc(N2CCO[C@H]3CN(Cc4ccc(F)cc4)C[C@H]32)nn1.O=C(O)C(F)(F)F.O=C(O)C(F)(F)F`, the “Percent Effect” value was -13.42%.

On to `COC[C@]12COC[C@H]1CN(Cc1cc(OC)cc(OC)c1)C2.O=C(O)C(F)(F)F`, for which the “Percent Effect” value was found to be 3.349%.

In the case of `O=C(NCCc1cccs1)[C@H]1CO[C@H]2CCN(CC3CC3)C[C@H]2C1.O=C(O)C(F)(F)F`, the “Percent Effect” value is recorded as 1.069%.

Consider `O=C(NCc1ccccn1)[C@]12COC[C@H]1CN(Cc1cccnc1)C2.O=C(O)C(F)(F)F.O=C(O)C(F)(F)F.O=C(O)C(F)(F)F`, for which the “Percent Effect” value turned out to be -8.191%.

For `COCc1ccc(C(=O)N2CCC(c3cc4nccnc4[nH]3)CC2)cc1`, the “Percent Effect” value amounted to 64.38%.

As to `CC(OCC1CC1)C(=O)Nc1ccn(Cc2ccccc2)n1` (centres undefined), the “Percent Effect” value is listed as -11.4%.

`O=C(CCC1CCCO1)NCCCC(=O)Nc1ccc(Cl)cc1` (centres undefined): the “Percent Effect” value is 104.2%.

Consider `CC1=N[C@@]2(CC[C@@H]3CNC[C@@H]32)C(=O)N1CC(C)C.O=C(O)C(F)(F)F`, for which the “Percent Effect” value is listed as -9.466%.
